Source: PubChem BioAssay
L3MBTL1 block = qHTS Assay for the Inhibitors of L3MBTL1. Lethal(3)malignant brain tumor-like protein 1 (Homo sapiens), Q9Y468. AlphaScreen L3MBTL1–H3K9me1 peptide binding. Potency, µM (highest dose often 57.1 µM), usual class: inhibitors. hit rate 0.66% among 230,000. AID 485360, 2010; note: nearly all actives have a fitted effect of over 60% in size
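AlphaScreen proximity signal between nickel-chelate acceptor and streptavidin donor beads (final 10 ug/mL) reports binding of 50 nM L3MBTL1 to 75 nM biotin-H3 K9me1 peptide; complex incubated with compounds 30 min at room temperature; cefsulodin titration as control.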
HP1b chromo inh = HTS for Inhibitors of HP1-beta Chromodomain Interactions with Methylated Histone Tails; AlphaScreen HP1-beta / biotin-H3K9me3 peptide binding; hit rate 0.56% among 390,000; Potency, µM (doses to about 114 µM), hits mostly inhibitors; Chromobox protein homolog 1 (Homo sapiens), P83916; note: nearly all actives have a fitted effect of over 70% in size
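AlphaScreen: HP1-beta (50 nM) preformed 30 min with biotin-H3(1-18)K9me3 peptide (50 nM) in PBS pH 7.4, 0.01% Tween-20. Compound added for 30 min at RT, then streptavidin donor/nickel chelate acceptor beads (10 ug/mL) for 30 min.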
JMJD2A Tudor inh = qHTS Assay for Inhibitors of JMJD2A-Tudor Domain. Lysine-specific demethylase 4A (Homo sapiens), O75164. AlphaScreen JMJD2A-Tudor / H3K4me3 peptide binding. Potency, µM (doses to about 114 µM), actives largely listed as inhibitors. hit rate 4.4% among 390,000. AID 504339, 2011; note: nearly all actives have a fitted effect of over 50% in size
Sfp inh = qHTS Assay for Inhibitors of Bacillus subtilis Sfp phosphopantetheinyl transferase (PPTase). Biochemical Sfp PPTase activity, qHTS. Potency, µM, most hits filed as inhibitors. hit rate 3.5% among 310,000. AID 1490, 2009;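 note: the enzyme is Sfp with the accession as filed and its product quenches rhodamine fluorescence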
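Sfp 15 nM + cpd, 15 min RT; start w/ rhodamine-CoA 5 uM, BHQ-2-YbbR 12.5 uM (final); 50 mM Hepes pH 7.6, 10 mM MgCl2, 0.01% NP-40, 0.01% BSA; read 525/598 nm at 0 and 30 min.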
BAZ2B block = qHTS Assay for Inhibitors of BAZ2B; hit rate 4.4% among 360,000; Bromodomain adjacent to zinc finger domain protein 2B (Homo sapiens), Q9UIF8; Potency, µM (titrated, usually from 114 µM), usual class: inhibitors; AlphaScreen BAZ2B-H3K14Ac peptide displacement; note: nearly all actives have a fitted effect of over 60% in size
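AlphaScreen luminescence quantifies BAZ2B engagement of H3K14Ac peptide; the protein and biotinylated peptide are both at 50 nM final, buffer PBS pH 7.4 with 0.01% Tween-20, all steps at room temperature.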
G9a inh = qHTS Assay for Inhibitors of Histone Lysine Methyltransferase G9a | hit rate 8.8% among 350,000 | Histone-lysine N-methyltransferase EHMT2 (Homo sapiens), Q96KQ7 | G9a H3K9 monomethylation, AlphaScreen, 2 h | Potency, µM (series often up to 102 µM), most hits filed as inhibitors; note: nearly all actives have a fitted effect of over 75% in size
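Methyltransferase reactions run at room temperature for 2 h (20 nM enzyme, 500 nM biotin-H3K9 peptide, 20 uM SAM) after a 15 min compound preincubation; product detected by AlphaScreen beads and anti-H3K9me1 antibody.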
Numbers stand for hits; 0 = inactive; ? = inconclusive; - = not tested or not shown; [ ] = another dose, or the depositor's remark. Shown are actives, neighbours in structure and some others; about 12% of the full set was active somewhere. Calls come from the whole dose curve; as a rule, active = well fitted curve in the direction sought with a large enough effect; inconclusive = small, poorly fitted or top-dose-only effect, or another doubt; inactive = no such curve, though single readings can be large; an effect the other way counts as inactive or inconclusive.

SMILES	L3MBTL1 block	HP1b chromo inh	JMJD2A Tudor inh	Sfp inh	BAZ2B block	G9a inh
Cc1ccc(-n2c(Cn3nc(C(F)(F)F)cc3C)n[nH]c2=S)cc1	-	0	56µM	?	0	?
O=S(=O)(Nc1ccc(N2CCOCC2)cc1)c1ccc(F)cc1	0	0	0	0	0	?
CCOc1c(Cl)cc(CNC(C)(C)CC(C)(C)C)cc1OC	-	0	0	0	0	0[2.33 µM]
N#CC1(C#N)CC(C=O)=C(N)C1(C#N)CC(=O)c1ccc(F)cc1 (stereo not given)	0	0	0	0	0	32µM
CCCn1c(CCNC(=O)c2ccco2)nc2ccccc21	-	0	0	0	0	0
CC(=O)c1ccc(Nc2c3ccccc3cc3occc23)cc1	-	-	-	0	-	-
O=C(COC(=O)Cc1ccc(F)cc1)NCc1ccco1	?	0	0	0	50µM	?
COc1ccc(NS(=O)(=O)c2ccc(N3CCCC3)c(NC(=S)Nc3ccc(SC(F)F)cc3)c2)cc1	0	11µM	56µM	18µM	?	?
O=C(C[n+]1ccccc1)Nc1ccccc1Br	?	0	0	0	25µM	0.32µM
Cc1nnc(SCc2cc(=O)[nH]c(=S)[nH]2)s1	0	0	?	20µM	?	28µM
COc1ccc(CCN2CCCn3c2nc2c3c(=O)n(CC(N)=O)c(=O)n2C)cc1OC	-	0	0	0	0	?
Cc1cc(N2CCN(c3cccc(C)c3C)CC2)n2cnnc2n1	-	0	0	-	?	0
CCc1ccc(/C(C)=N/NC(=O)c2ccccn2)cc1	0	0	0	0	0	0
COc1ccc(C(=O)Nc2ccc(S(=O)(=O)N3CCN(C)CC3)cc2)cc1[N+](=O)[O-]	0	0	0	0	0	0
Cc1ccc(C(=O)NCCCNCCCNC(=O)c2ccc(C)nc2)cn1	0	0	0	0	0	0
CCn1c(SCC(=O)c2ccccc2)nc2sc3c(c2c1=O)CCN(C)C3	?	0	?	50µM	0	25µM
O=C1CCc2cc(S(=O)(=O)Nc3ccc(Cl)cc3)ccc2N1	-	-	0	-	-	-
Cc1ccc2nc(N3C(=O)C(O)=C(C(=O)c4ccc(C)o4)C3c3cccc(O)c3)sc2c1 (stereo not given)	0	0	?	0	?	32µM
COc1ccccc1NC(=O)c1ccc(NC(=O)CSc2nncn2C)cc1	0	0	0	0	0	11.2µM
CCN1CCN(c2ncc3c(n2)CCN(Cc2cc(F)cc(F)c2)C3)CC1	-	0	79.4µM	-	50.1µM	?
Cn1c(=O)[nH]c(=O)c2c1nc(SCCO)n2CC(O)COc1ccccc1 (stereo not given)	0	?	0	5µM	0	16µM
Cc1cccc(C(=O)NNC(=O)C(=O)NC(C)(C)C)c1	0	0	?	0	?	28µM
CN(C)c1cc2c(cc1NC(=O)c1ccccc1Cl)n(C)c(=O)n2C	-	0	0	0	50.1µM	0
Cc1ccc(NC(=O)CCC(=O)N2Cc3ccccc3Oc3ncccc32)cc1F	-	0	0	-	0	0
COC(=O)N1C(C)=Cc2ccccc2C1C/C(C)=C/C(C)=O (stereo not given)	-	-	-	0	-	-
SMILES	L3MBTL1 block	HP1b chromo inh	JMJD2A Tudor inh	Sfp inh	BAZ2B block	G9a inh
CCN1C(=O)/C(=C\c2nc3ccccc3c(=O)n2CC)c2ccccc21	0	?	16µM	0	45µM	63µM
OCCNC(=S)Nc1ccc2nsnc2c1	-	0	0	0	0	35µM
COc1cc(OC)c(OC)cc1CNCc1ccco1	-	?	2.8µM	0	?	28µM
Cc1cc(C(=O)N2CCCC(Nc3ccc(C(C)C)cc3)C2)nn1C (stereo not given)	-	0	0	0	0	?
O=c1[nH]c2ccccc2c2oc(CCl)nc12	0	0	0	6.3µM	0	35µM
Cc1ccc(Cn2cc(S(=O)(=O)c3ccc(C)cc3)c(=O)c3cc(F)c(N4CCCC4)cc32)cc1	-	0	0	-	0	0
CCc1ccc(OCC(=O)Nc2ccc3oc(=O)ccc3c2)cc1	-	0	0	0	0	0
O=C(CN1CCCCCCC1)N/N=C/c1ccc(F)c(F)c1	0	0	3.16µM	0	0	?
Cc1ccc(NS(=O)(=O)c2cc3c(cc2Cl)CCC(=O)N3)cc1C	-	-	0	-	-	-
CC(C)NCCCCOc1ccccc1-c1ccccc1	0	-	-	?	?	?
CCOc1ccc(/C=N/n2cnnc2)cc1	0	0	0	0	0	0[12.7 µM]
Cc1ccc(CN2CCNC(=O)C2CC(=O)O)o1 (stereo not given)	0	0	0	0	0	50µM
